# Most compounds without a hit are left out; they make up all but 11% or so of the library.
# G9a inh: inhibitors of human histone lysine methyltransferase G9a. G9a H3K9 monomethylation, AlphaScreen, 2 h. Potency, µM (top dose mostly 102 µM), usual class: inhibitors. AID 504332. 350,000 tested, 8.8% active; note: nearly all actives have a fitted effect of over 75% in size
# Target sequence (Q96KQ7 913-1193 limits assumed): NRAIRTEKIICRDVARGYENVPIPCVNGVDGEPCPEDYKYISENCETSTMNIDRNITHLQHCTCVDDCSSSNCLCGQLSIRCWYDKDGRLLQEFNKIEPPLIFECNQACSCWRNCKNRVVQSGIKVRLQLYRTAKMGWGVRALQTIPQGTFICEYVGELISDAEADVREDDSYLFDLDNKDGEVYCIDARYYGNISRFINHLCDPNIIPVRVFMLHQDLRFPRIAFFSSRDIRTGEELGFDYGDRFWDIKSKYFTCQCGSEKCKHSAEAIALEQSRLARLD
#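 Using a bead-based AlphaScreen, monomethylated H3K9 product from 2 h room-temperature reactions (G9a 20 nM, peptide 500 nM, SAM 20 uM) was detected with 0.5 ug/mL rabbit anti-H3K9me1 antibody.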
# HP1b chromo inh: inhibitors of HP1-beta chromodomain binding to methylated histone tails. P83916. AlphaScreen HP1-beta / biotin-H3K9me3 peptide binding. Potency, µM (titrated, usually from 114 µM), most hits filed as inhibitors. 390,000 tested, 0.56% active. AID 540317; note: nearly all actives have a fitted effect of over 70% in size
# Target sequence (P83916 whole entry, looked up): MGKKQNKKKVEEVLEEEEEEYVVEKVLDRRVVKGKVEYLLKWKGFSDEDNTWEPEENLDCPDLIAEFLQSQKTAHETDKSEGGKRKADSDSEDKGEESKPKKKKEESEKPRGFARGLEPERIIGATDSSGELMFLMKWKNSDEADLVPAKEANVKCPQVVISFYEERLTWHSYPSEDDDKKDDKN
#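 Compound inhibition of the preformed complex between 50 nM HP1-beta and 50 nM biotinylated H3K9me3 peptide was read by AlphaScreen. Buffer was PBS pH 7.4 with 0.01% Tween-20. Incubations ran 30 min at room temperature, with 10 ug/mL donor/acceptor beads.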
# JMJD2A Tudor inh: blocks the human JMJD2A Tudor domain | Potency, µM (highest dose often 114 µM), most hits filed as inhibitors | 390,000 tested, 4.4% active | O75164 | AlphaScreen JMJD2A-Tudor / H3K4me3 peptide binding | AID 504339; note: nearly all actives have a fitted effect of over 50% in size
# BAZ2B inh: inhibitors of human BAZ2B bromodomain | Q9UIF8 | AlphaScreen BAZ2B-H3K14Ac peptide displacement | Potency, µM (titrated, usually from 114 µM), actives largely listed as inhibitors | 360,000 tested, 4.4% active; note: nearly all actives have a fitted effect of over 60% in size
#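 In this displacement format the biotinylated H3(5-23) peptide acetylated at Lys14 serves as ligand at 50 nM, with BAZ2B at 50 nM in PBS pH 7.4 containing 0.01% Tween-20. Donor and acceptor beads are 10 ug/mL final.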
# L3MBTL1 block: blocks human L3MBTL1. Q9Y468. AlphaScreen L3MBTL1–H3K9me1 peptide binding. Potency, µM (highest dose often 57.1 µM), most hits filed as inhibitors. 230,000 tested, 0.66% active. AID 485360; note: nearly all actives have a fitted effect of over 60% in size
#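 First, the protein-peptide complex forms for 30 min at room temperature (L3MBTL1 50 nM, biotinylated H3K9me1 peptide 75 nM). Next, compounds are pin-transferred and incubated 30 min. Finally, AlphaScreen beads are added and read after 30 min.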
# Hits are given with their value; n = inactive; u = inconclusive; x = not tested or not shown; [ ] = remark or other dose. Calls come from the whole dose curve; as a rule, active = well fitted inhibition curve with a large enough effect; inconclusive = small, poorly fitted or top-dose-only effect; inactive = no such curve, though single readings can be large or run the other way.
SMILES,G9a inh,HP1b chromo inh,JMJD2A Tudor inh,BAZ2B inh,L3MBTL1 block
CCOC(=O)Cn1c(-c2ccccn2)nc2ccccc21,n,n,n,n,n
CCN(Cc1nc(-c2ccc(OC)cc2)oc1C)S(=O)(=O)c1ccc(Cl)cc1,13µM,u,n,u,x
O=C(NCCNC(=O)c1ccccc1Cl)c1ccco1,50.1µM,n,79.4µM,n,x
O=C(NCC(=O)N1CCc2ccccc2C1)c1ccccc1Cl,n,n,n,n,x
COc1ccccc1NC(=O)c1ccc(NC(=O)c2ccco2)cc1,u,n,n,n,x
NC(=O)C1CCN(C(=O)CN2CCN(c3cccc(C(F)(F)F)c3)CC2)CC1,n,n,89µM,n,n
CC(C)C[C@@H](CNCC(=O)[C@H](Cc1ccccc1)NC(=O)c1[nH]cnc1C(=O)N[C@H](CN)CC(C)C)NC(=O)c1nc[nH]c1C(=O)N[C@@H](CC(=O)O)C(=O)O,x,n,28µM,x,x
CCOc1ccc(C(=O)c2oc3ccccc3c2NC(=O)Cc2coc3ccc(CC)cc23)cc1,n,n,n,n,x
CN(C)c1ccc(C(=O)OCC(=O)Nc2cccc(S(=O)(=O)N3CCCC3)c2)cc1,x,n,n,x,n
COC(=O)c1c(NC(=O)C2CCCCC2C(=O)O)sc2c1CCCCC2 (stereo unspecified),32µM,n,n,n,n
COc1cc(C2Nc3ccc4ncccc4c3C3=C2C(=O)CCC3)ccc1O (stereo unspecified),50µM,n,u,n,n
CC(=O)N1CCc2c(sc3c2c(=O)n(-c2ccccc2)c(=O)n3CC(=O)c2ccc(F)cc2)C1,n,n,n,n,x
COCC(=O)N1CCC(Oc2ccc(C(=O)NC(C)c3csc(C)n3)cc2)CC1 (stereo unspecified),n,n,n,n,x
CN(Cc1ccco1)c1ncncc1-c1cccnc1,n[0.501 µM],x,x,x,x
CCn1c(SCc2cccc(C(=O)O)c2)nnc1-c1ccccc1,56µM,n,n,n,n
CC(=O)Nc1nc(CC(C)C)cc(-c2ccco2)c1C#N,16µM,n,n,n,x
COc1ccc(NC(=S)NCCc2c(C)[nH]c3ccc(OC)cc23)cc1,50µM,n,u,x,x
Cc1ccc2[nH]c(=O)c(CN(Cc3ccccc3)Cc3nnnn3Cc3ccccc3)cc2c1,x,n,n,x,x
CCN(C(=O)COC(=O)c1ccc(OC)c(S(=O)(=O)N(C)Cc2ccccc2)c1)C1CCS(=O)(=O)C1 (stereo unspecified),u,n,n,n,n
COc1ccc(C(=O)Nc2nc(-c3ccccn3)cs2)cc1S(=O)(=O)N1CCOCC1,x,n,25µM,x,u
c1cncc(-c2nnc(-c3ccco3)o2)c1,n,n,n,n,n
CCn1c(SCC#N)nc2c(c1=O)C1(CCCC1)Cc1ccccc1-2,n,n,n,n,n
CCOc1ccc(N(C)C(=O)c2oc(=O)c3ccccc3c2-c2ccccc2)cc1,n,n,n,n,x
COCCSc1nnc(NC(=O)c2ccc(OC)c([N+](=O)[O-])c2)s1,n,n,n,n,x
COc1ccccc1CN1CCNC(=O)C1CC(=O)NCCCN1CCCC1=O (stereo unspecified),70.8µM,n,n,n,x
SMILES,G9a inh,HP1b chromo inh,JMJD2A Tudor inh,BAZ2B inh,L3MBTL1 block
O=C(Nc1cccc(S(=O)(=O)NC2=NCCC2)c1)c1cc(-c2ccco2)nc2ccccc12,39.8µM,u,u,35.5µM,7.08µM
NS(=O)(=O)c1ccc(S(=O)(=O)N2CCN(c3nc(-c4cccs4)nc4ccccc34)CC2)cc1,x,n,n,x,x
CCOc1ccc(CNC(=O)c2cccc(NC(=O)N3CCSc4ncccc43)c2)cc1OC,n,n,n,n,x
CC(=O)c1ccc(OCC(=O)Nc2cccc(S(=O)(=O)N3CCCC3)c2)cc1,20µM,n,n,n,n
O=C(c1ccco1)N1CCN(Cc2nc3cc(Cl)ccc3c(=O)[nH]2)CC1,n,n,14.1µM,n,n
Cn1c(C(=O)NCCN2CCN(c3ccccc3F)CC2)cc2c(=O)n(C)c3ccccc3c21,45µM,n,n,n,n
CCCc1c(C(=O)Nc2ccc(F)cc2F)cnn1-c1ccccc1,n,n,n,n,n
Cc1csc(NC(=O)/C=C/c2ccco2)n1,20µM,n,n,n,n
CCOC(=O)COc1ccc(C2C(C(=O)OC)=C(C)NC3=C2C(=O)c2ccccc23)cc1Cl (stereo unspecified),n,u,18µM,n,x
CCn1c(C(=O)N2CCC(C(=O)N3CCN(c4ccccn4)CC3)CC2)cc2sccc21,n,n,n,n,n
COc1cc(CN(C)C)cc(C=O)c1O,x,n,n,n,n
